Rows were chosen to be rich in hits. Some 2.3% of all compounds tested hit in one or more screens of this group.
FUS yeast rescue: rescues growth of FUS-expressing yeast; S. cerevisiae FUS-expressing, growth rescue, OD600, 24 h; Potency, µM (titrated, usually from 76.6 µM), actives largely listed as activators; AID 1347120; actives 0.24% (n = 390,000);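 also: plate controls were DMSO vehicle for no effect and reference control for full effect; nearly all actives have a fitted effect of over 55% in size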
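Cultures pregrown in 2.5% raffinose medium are shifted to minimal medium containing 2% galactose to express toxic FUS. Compounds are tested at several concentrations. After 24hr at 30C, growth is quantified at 600 nm absorbance.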
uPA surface inh: cell surface uPA generation inhibition. cell surface uPA generation assay, qHTS. Potency, µM (titrated, usually from 38.3 µM), for inactives: at the top dose activity change, negative = inhibition, hits mostly inhibitors. actives 0.31% (n = 330,000). AID 540303; active = well fitted inhibition curve with a large enough effect; inconclusive = small, poorly fitted or top-dose-only effect; inactive = no such curve, though single readings can be large or run the other way; tested in mouse RAW 264.7 cells; also: % is scaled to controls: 0 for no effect and ±100 for the full control effect; nearly all actives have a fitted effect of over 55% in size
aSyn yeast inh: rescues yeast growth from alpha-synuclein toxicity; Yeast expressing alpha-synuclein, growth rescue, BacTiter-Glo, 24 h; Potency, µM (top dose mostly 46.1 µM), for inactives: at the top dose growth rescue (activation), actives largely listed as activators; AID 652106; actives 0.14% (n = 370,000); also: % of control where 0% means no effect; nearly all actives have a fitted effect of over 65% in size
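Galactose-induced alpha-syn yeast (OD600=0.02, raffinose-pregrown) + pinned cpd, 24 hr, 30 deg C; growth by BacTiter-Glo luminescence. Growth restoration scores as activation.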
TDP43 rescue: inhibitors of TDP-43 toxicity in yeast; TDP-43 expressing yeast growth rescue, BacTiter-Glo, 24 h; Potency, µM (titrated, usually from 46.1 µM), inactives show top-dose growth rescue (activation), actives largely listed as activators; actives 1.8% (n = 410,000); also: % of control where 0% means no effect; nearly all actives have a fitted effect of over 50% in size
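In this qHTS, compounds that restore growth of yeast expressing TDP-43 appear as activators. Cells (OD600=0.02, galactose medium, raffinose-pregrown) are incubated with compound 24 hr at 30 deg C and growth is quantified by BacTiter-Glo.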
Chronic BCR inh: chronic active BCR signaling inhibition; ABC-DLBCL IkBa-CBG/CBR reporter, luminescence ratio, 4 h; Potency, µM (top dose mostly 46.1 µM), for inactives: top-dose activity change, negative = inhibition, usual class: inhibitors; actives 0.05% (n = 340,000); active = well fitted inhibition curve with a large enough effect in the signal ratio, with a control signal flat, not every such curve was filed as active; inconclusive = small, poorly fitted or top-dose-only effect, or effect the other way, or a change in a side signal; the % refers to the signal ratio;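 also: plate controls were basal doxycycline-induced cells for no effect and cells given 10 µM MG132 for full effect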
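TMD8 ABC-DLBCL cells carrying doxycycline-inducible green luciferase fused to IkappaBalpha plus unfused red luciferase were exposed to compounds (up to 46 uM) for 4 hrs at 37C. Activity came from the overlap-corrected green/red luminescence ratio.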
Abeta rescue: A-beta toxicity reversal in yeast | yeast expressing A-beta42, growth rescue, OD600, 48 h; response scale: 0% DMSO, 100% iron-clioquinol control | Potency, µM (titrated, usually from 46.1 µM), actives largely listed as activators | actives 0.063% (n = 410,000) | AID 1347071; also: nearly all actives have a fitted effect of over 55% in size
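Yeast A-beta toxicity model in growth medium with pinned compounds, 48 h at 30 C; growth read as absorbance at 600 nm. Normalized to FeCl3/clioquinol equimolar mix (positive) and DMSO (negative).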
* = called active by the depositor; [ ] = dose if it differs, or a comment. Unless noted, calls follow the shape of the dose curve; as a rule, active = well fitted curve in the direction sought with a large enough effect; inconclusive = small, poorly fitted or top-dose-only effect, or another doubt; inactive = no such curve, though single readings can be large; an effect the other way counts as inactive or inconclusive. Potency is read from the fitted curve at half-maximal effect.

Results for Cc1nc2ccc(NC(=S)NCc3ccccc3)cc2nc1C ?
FUS yeast rescue: inactive; uPA surface inh: -3.3%; aSyn yeast inh: 1.7%; TDP43 rescue: -15.3%[0.397 µM]; Chronic BCR inh: inconclusive; Abeta rescue: inactive

What do the screens show for `Cc1cc(C(=O)CSc2cccc[n+]2[O-])c(C)n1-c1ccc(OC(F)F)cc1`?
FUS yeast rescue: inactive; uPA surface inh: -9.4%; aSyn yeast inh: -7.0%; TDP43 rescue: 14.1µM*; Chronic BCR inh: -0.2%; Abeta rescue: inactive

Results for Cc1cc(C)c(N2C(=O)CCCC2=O)c(Cl)c1 ?
FUS yeast rescue: inactive; uPA surface inh: 2.0%; aSyn yeast inh: -1.3%; TDP43 rescue: -20.8%; Chronic BCR inh: -1.9%; Abeta rescue: inactive

What do the screens show for `COc1ccc(S(=O)(=O)n2oc(=O)cc2-c2ccccc2)cc1`?
FUS yeast rescue: inactive; uPA surface inh: -2.4%; aSyn yeast inh: 9.8%; TDP43 rescue: inconclusive; Chronic BCR inh: inconclusive; Abeta rescue: inactive

Results for Cc1ccc(N2C(=O)CC(C)CC2=O)cc1 ?
FUS yeast rescue: inactive; uPA surface inh: 6.1%; aSyn yeast inh: 1.2%; TDP43 rescue: 11.5%; Chronic BCR inh: 2.2%; Abeta rescue: inactive

Results for CCOc1ccc(S(=O)(=O)Nc2nc3ccccc3nc2Cl)cc1 ?
FUS yeast rescue: inactive; uPA surface inh: 8.8%; aSyn yeast inh: 0.7%; TDP43 rescue: 22.4µM*; Chronic BCR inh: 6.4%; Abeta rescue: inactive

How did O=C(CCNc1ccc(Cl)cc1)c1cccs1 do in these assays?
FUS yeast rescue: inactive; uPA surface inh: 2.6%; aSyn yeast inh: 10.1%; TDP43 rescue: 12.2%; Chronic BCR inh: -5.7%; Abeta rescue: inactive

Results for COc1ccc(C)cc1NC(=O)c1nn(-c2ccccc2)cc1OC ?
FUS yeast rescue: inactive; aSyn yeast inh: -10.7%; TDP43 rescue: 15.8µM*; Chronic BCR inh: -2.9%; Abeta rescue: inactive

What do the screens show for `COC(=O)c1sc(S(=O)(=O)Nc2ccc(C)cc2)c(C(=O)OC)c1C`?
FUS yeast rescue: inactive; uPA surface inh: -8.9%; aSyn yeast inh: 5.4%; TDP43 rescue: 20µM*; Chronic BCR inh: -0.1%; Abeta rescue: inactive

What do the screens show for `COc1cc(C(=O)N/C(=C\c2cn(S(=O)(=O)N(C)C)c3ccccc23)C(=O)NCCCO)cc(OC)c1OC`?
FUS yeast rescue: inactive; uPA surface inh: -18.7%; aSyn yeast inh: -6.6%; TDP43 rescue: 11.7%; Chronic BCR inh: inconclusive; Abeta rescue: inactive

How did Nc1nc(Nc2ccccc2)nc(NCc2ccco2)c1[N+](=O)[O-] do in these assays?
FUS yeast rescue: inactive; uPA surface inh: -1.4%; aSyn yeast inh: 9.5%; TDP43 rescue: 20µM*; Chronic BCR inh: inconclusive; Abeta rescue: inactive

What do the screens show for `CN(C(=O)CSc1nc(-c2ccccc2)cn1N)C(c1ccccc1)c1ccccc1`?
FUS yeast rescue: 31.6µM*; aSyn yeast inh: -6.7%; TDP43 rescue: 1.0%; Chronic BCR inh: inconclusive; Abeta rescue: inactive

Results for Cc1cccc(Nc2n[nH]c(=S)s2)c1C ?
FUS yeast rescue: inactive; uPA surface inh: 2.7%; aSyn yeast inh: -30.7%; TDP43 rescue: 29.5%; Chronic BCR inh: inconclusive; Abeta rescue: inactive

How did CC(=O)Nc1ccc(C(=O)O)cc1 do in these assays?
FUS yeast rescue: inactive; uPA surface inh: -9.3%; aSyn yeast inh: -2.6%; TDP43 rescue: 12.3%; Chronic BCR inh: 2.5%; Abeta rescue: inactive

Results for Cc1cccc(N2CCN(C(=O)CCCn3ncn4c(cc5occc54)c3=O)CC2)c1C ?
FUS yeast rescue: inactive; TDP43 rescue: 15.8µM*; Abeta rescue: inactive

How did Cc1nnc(SCC(=O)NC(=O)NC(C)(C)C)s1 do in these assays?
FUS yeast rescue: inactive; uPA surface inh: 2.4%; aSyn yeast inh: -3.1%; TDP43 rescue: -11.6%; Chronic BCR inh: -1.0%; Abeta rescue: inactive

How did CCn1cnc2c(cnn2-c2ccccc2)c1=O do in these assays?
FUS yeast rescue: inconclusive; uPA surface inh: -8.5%; aSyn yeast inh: 0.6%; TDP43 rescue: -10.2%; Chronic BCR inh: 7.8%; Abeta rescue: inactive

How did COc1cccc(N2CCN(C(=O)CCSCc3ccccc3F)CC2)c1 do in these assays?
FUS yeast rescue: inactive; uPA surface inh: -3.3%; aSyn yeast inh: 2.4%; TDP43 rescue: 15.8µM*; Chronic BCR inh: -4.2%; Abeta rescue: inactive

What do the screens show for `O=c1cc(CSc2ccc([N+](=O)[O-])cc2)nc2sccn12`?
FUS yeast rescue: inactive; uPA surface inh: -2.4%; aSyn yeast inh: 15.8µM*; TDP43 rescue: 14.8%[9.22 µM]; Chronic BCR inh: 5.5%; Abeta rescue: inactive

Results for COc1ccc(-c2ccc(CCC(=O)O)n2-c2ccccc2OC)cc1 ?
FUS yeast rescue: inconclusive; uPA surface inh: 2.24µM*; aSyn yeast inh: 17.3%; TDP43 rescue: 0.0%; Chronic BCR inh: inconclusive; Abeta rescue: inactive

What do the screens show for `O=C(NCc1ccccc1)C(c1ccc(C(F)(F)F)cc1)n1c(=O)c(-c2cc3ccccc3[nH]2)nc2ccccc21` (stereo unspecified)?
FUS yeast rescue: inconclusive; aSyn yeast inh: 7.08µM*; TDP43 rescue: 0.0%; Abeta rescue: inconclusive

How did O=C(CCCN1C(=O)c2ccccc2C1=O)NCCc1ccc(OC(F)F)cc1 do in these assays?
FUS yeast rescue: inactive; uPA surface inh: 0.0%; aSyn yeast inh: -9.0%; TDP43 rescue: 12.6µM*; Chronic BCR inh: inconclusive; Abeta rescue: inconclusive

Results for CCC(C)NC(=O)c1cc(CC(C)C)on1 (stereo unspecified) ?
FUS yeast rescue: inactive; uPA surface inh: 8.4%; aSyn yeast inh: -3.1%; TDP43 rescue: 0.0%; Chronic BCR inh: inconclusive; Abeta rescue: inactive

What do the screens show for `CCC(C)NC(=O)c1cc2c(=O)n3cccc(C)c3nc2s1` (stereo unspecified)?
FUS yeast rescue: inactive; uPA surface inh: -2.3%; aSyn yeast inh: -2.9%; TDP43 rescue: inconclusive; Chronic BCR inh: inconclusive; Abeta rescue: inactive

What do the screens show for `CCCCn1c(N)c(N(CCOC)C(=O)c2cc(-c3ccncc3)nc3ccccc23)c(=O)[nH]c1=O`?
uPA surface inh: 5.0%; aSyn yeast inh: 1.7%; TDP43 rescue: 25.7%; Chronic BCR inh: -6.3%; Abeta rescue: inactive

Results for Cc1onc(-c2c(F)cccc2Cl)c1C(=O)c1ccccc1O ?
FUS yeast rescue: inactive; uPA surface inh: -2.7%; aSyn yeast inh: 15.0%; TDP43 rescue: -29.6%; Chronic BCR inh: 7.2%; Abeta rescue: inactive

What do the screens show for `CCCCC(=O)N1CCc2cc(OC)c(OC)cc2C1COc1ccc(OC)cc1` (stereo unspecified)?
FUS yeast rescue: inactive; Chronic BCR inh: -16.4%; Abeta rescue: inactive

What do the screens show for `O=[N+]([O-])c1cccc(COc2ccccc2CN2CCOCC2)c1`?
FUS yeast rescue: inactive; uPA surface inh: -0.9%; aSyn yeast inh: 1.9%; TDP43 rescue: 11.0%; Abeta rescue: inactive

Screening data as filed in PubChem BioAssay.
